Source: PubChem
This is a sample that favours compounds with a hit; in the whole collection about 2.4% have one here.
Pol iota inh = inhibitors of human DNA polymerase iota; Potency, µM (series often up to 115 µM), for the others: top-dose activity, negative = inhibition, actives largely listed as inhibitors; Q9UNA4; Pol iota fluorescent replication assay, 10 min; 1% of 390,000 active; AID 588590
Target sequence (Q9UNA4 whole entry, looked up): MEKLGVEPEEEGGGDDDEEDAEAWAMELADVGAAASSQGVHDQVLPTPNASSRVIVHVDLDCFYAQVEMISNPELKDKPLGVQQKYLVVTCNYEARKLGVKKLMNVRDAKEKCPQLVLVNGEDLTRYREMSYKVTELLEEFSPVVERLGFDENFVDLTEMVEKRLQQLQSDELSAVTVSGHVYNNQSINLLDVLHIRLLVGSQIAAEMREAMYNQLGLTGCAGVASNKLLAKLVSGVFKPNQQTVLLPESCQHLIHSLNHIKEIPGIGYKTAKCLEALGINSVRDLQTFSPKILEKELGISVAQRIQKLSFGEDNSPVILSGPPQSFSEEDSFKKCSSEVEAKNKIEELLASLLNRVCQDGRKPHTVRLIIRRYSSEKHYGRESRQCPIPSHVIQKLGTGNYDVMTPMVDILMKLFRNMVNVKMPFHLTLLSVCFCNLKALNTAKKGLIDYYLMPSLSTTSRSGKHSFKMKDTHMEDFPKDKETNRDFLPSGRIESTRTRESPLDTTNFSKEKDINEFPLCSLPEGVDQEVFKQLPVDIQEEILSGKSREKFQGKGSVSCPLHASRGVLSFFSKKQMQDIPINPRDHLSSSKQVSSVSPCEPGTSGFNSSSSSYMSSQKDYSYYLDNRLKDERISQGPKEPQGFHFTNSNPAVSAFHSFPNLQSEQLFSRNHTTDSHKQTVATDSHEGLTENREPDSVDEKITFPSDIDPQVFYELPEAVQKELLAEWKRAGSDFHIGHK
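Fluorescent replication assay read twice, at 0 min and 10 min after adding 50 nM (final) substrate. Enzyme (10 nM) and compounds were first incubated 15 min at room temperature; enzyme-free buffer wells were negative controls.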
Pol eta inh-1 = inhibitors of human DNA polymerase eta; Q9Y253; recombinant Pol eta, fluorescent DNA replication assay; Potency, µM (top dose mostly 114 µM), for the others: top-dose activity change, negative = inhibition, usual class: inhibitors; 1.2% of 390,000 active; further: on the % scale 0 is the no-effect control and ±100 the full control effect
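Pol eta at 10 nM preincubated with compounds 15 min at room temperature; reaction started with fluorescent substrate (50 nM final) and read kinetically at 0 and 10 min.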
Pol kappa inh-1 = DNA polymerase kappa (human) inhibition | purified Pol kappa, fluorescent DNA synthesis assay, 10 min | Potency, µM (top dose mostly 107 µM), for the others: top-dose activity, negative = inhibition, actives largely listed as inhibitors | 0.53% of 400,000 active | AID 588579; further: on the % scale 0 is the no-effect control and ±100 the full control effect
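First, compounds were pin-transferred onto 10 nM Pol kappa. After 15 min at room temperature, substrate was added to 50 nM final. Fluorescence was then measured kinetically at 0 and 10 min.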
FEN1 inh = human FEN1 inhibition | P39748 | Recombinant FEN1 flap cleavage, fluorescence, 15 min | Potency, µM (top dose mostly 114 µM), for the others: at the top dose activity change, negative = inhibition, hits mostly inhibitors | 0.35% of 390,000 active | AID 588795; further: on the % scale 0 is the no-effect control and ±100 the full control effect; nearly all actives have a fitted effect of over 65% in size
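Steps: FEN1 (10 nM) dispensed; compound added by pin tool; 15 min at room temperature; substrate added to 50 nM final; reads at 0 min and 15 min; data normalized and fitted (four-parameter Hill).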
Pol beta inh = inhibitors of human DNA polymerase beta; P06746; Pol beta primer extension/strand displacement, fluorescence kinetic; Potency, µM (doses to about 114 µM), without a hit: at the top dose activity change, negative = inhibition, most hits filed as inhibitors; 1.3% of 340,000 active; further: on the % scale 0 is the no-effect control and ±100 the full control effect
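Pol beta (10 nM) was preincubated with compound for 15 min at room temperature. The reaction was then started with 50 nM substrate and read immediately and after a further 10 min at room temperature.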
WRN helicase inh = inhibitors of human WRN helicase; Potency, µM (doses to about 114 µM), for the others: at the top dose activity change, negative = inhibition, hits mostly inhibitors; 0.46% of 360,000 active; WRN helicase unwinding, fluorescent forked duplex, kinetic; AID 651768; Q14191; further: on the % scale 0 is the no-effect control and ±100 the full control effect; nearly all actives have a fitted effect of over 55% in size
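Primary qHTS, 1536-well format. 20 nM WRN + compound, 15 min RT; start with 100 nM forked fluorophore/quencher duplex, 2 mM ATP (final); kinetic read ex 525/em 598 nm.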
Pol kappa inh-2 = confirmation of human DNA polymerase kappa inhibitors; shares compounds with Pol eta inh-1; purified Pol-kappa, fluorescent strand-displacement substrate; Potency, µM, usual class: inhibitors; 76% of 920 active
Pol eta inh-2 = Pol eta (human) inhibition, cherry-pick confirmation; shares compounds with Pol eta inh-1; Pol eta primer extension, TAMRA/BHQ fluorescence, 10 min; Potency, µM, usual class: inhibitors; 64% of 2,600 active
* hit, by the source's call; ? = inconclusive; nt = no result shown; [ ] = another dose, or the depositor's remark. The call rests on the fitted dose curve; in most records, active means well fitted curve in the direction sought with a large enough effect; inconclusive means small, poorly fitted or top-dose-only effect, or another doubt; inactive means no such curve, though single readings can be large; an effect the other way counts as inactive or inconclusive. Potency means the concentration at half of the fitted maximal effect.

SMILES	Pol iota inh	Pol eta inh-1	Pol kappa inh-1	FEN1 inh	Pol beta inh	WRN helicase inh	Pol eta inh-2	others
CCOC(=O)c1cnc2c(cnn2CC)c1NN=C(C)C	-2%[58.9 µM]	-2%[57.1 µM]	-8%[60.1 µM]	nt	14%[57.1 µM]	nt	nt
O=C(O)COn1c(-c2ccccc2)nc2ccc([N+](=O)[O-])cc21	?	18µM*	?	-5%	35µM*	-13%[11.6 µM]	?
COc1ccc(Cl)cc1NC(=O)Cn1c(=O)n(Cc2ccco2)c(=O)c2ccc(C(=O)NC3CCCC3)cc21	44%	-17%	8%	22%	12%	nt	nt
CCOC(=O)c1ccc(/C=C2/C=C(c3ccccc3)N(c3ccc(Cl)c(C(=O)O)c3)C2=O)cc1	?	20µM*	-17%	-22%	32µM*	50µM*	60*	Pol kappa inh-2=?
Cc1ccc2oc(=O)c3cc(C(=O)Nc4ccc(F)cc4F)sc3c2c1	9%	-3%	-3%	-2%	28%	nt	nt
O=[N+]([O-])c1ccc(N/N=C/C=C/c2ccco2)cc1	-20%	-15%	8%	-1%	nt	2%	nt
CCOc1ccc(NCc2cccn2-c2nnc(N3CCC(C(=O)NCc4ccccc4Cl)CC3)s2)cc1	0%	nt	-3%	12%	15%	nt	nt
Cc1ccc(CSc2nc(-c3ccc(C(C)(C)C)cc3)nc3cc(=O)[nH]n23)cc1	?	50µM*	?	-8%	?	nt	85*
NC(=O)COC(=O)c1ccc(S(=O)(=O)NCc2ccco2)cc1	14µM*	35µM*	?	2%	?	-28%	?
O=C(/C=C/c1ccco1)NC(=S)Nc1ccccc1O	?	-8%	?	8%	22µM*	-8%[11.6 µM]	?
Cc1cc(=O)oc2c(CN3CCC(C)CC3)c(O)c(Cl)cc12	?	13µM*	?	-13%	16µM*	?	?
CN(C)c1ccc(N=Nc2ccccc2C(=O)O)cc1	-3%	nt	-19%	-5%	nt	nt	nt
CCCCCC(=O)N1C[C@H](n2cc(COC(=O)c3ccccc3)nn2)[C@@H](O)C[C@@H]1c1ccc(Cl)cc1	nt	-16%	nt	nt	nt	-4%	nt
O=C(O)c1cccc(O)c1O	6%	-23%	-2%	16%	nt	-2%	nt
C#CCN1C(=O)S/C(=C\c2ccc(-c3ccc(Cl)c(C(=O)O)c3)o2)C1=O	?	14µM*	35µM*	?	?	-4%[11.6 µM]	?
CC(=O)c1c2c3c(cccc3n(C)c1=O)C(=O)c1ccccc1-2	?	?	-22%	-16%	?	-20%	nt
CCOC(=O)C1=C(O)/C(=C\c2ccc(CNC(=O)C(=O)Nc3ccccc3)o2)N=C1C	18µM*	10µM*	?	-17%	8.9µM*	?	48*	Pol kappa inh-2=53*
COc1ccc(C=NNc2ccc([N+](=O)[O-])cc2S(=O)(=O)Nc2ccccc2C(=O)O)cc1OC	36%	35µM*	-37%	?	nt	?	?
CN(C)c1ccc(/C=C/c2ccnc3ccc(I)cc23)cc1	3%	nt	-21%	-4%	nt	nt	nt
O=C(CN1C(=O)c2ccccc2S1(=O)=O)Nc1ncc(Cl)cc1Cl	?	22µM*	?	-10%	nt	?	30*
O=C(O)c1ccc(-n2c(-c3cc(C4CC4)[nH]n3)n[nH]c2=S)cc1	-12%	-8%	-6%	-3%	10%	-1%	nt
